hgDAF12 agonist = agonists of H. glycines DAF-12 nuclear receptor; hit rate 1.8% among 370,000; AID 687014; activation, % at 6.8 µM; HEK293 GAL4-hgDAF12 UAS-luciferase reporter, agonist luminescence; normalized to butyrate control;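 active means activation above a cutoff set at the mean of all screened compounds plus 3 SD, cut at about 10% in these data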;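 further: 0% = DMSO wells and 100% = sodium butyrate wells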
DAX1 inh-1 = inhibitors of human orphan nuclear receptor DAX1 (NR0B1). P51843. HEK293 Gal4-DAX1 luciferase reporter, luminescence. inhibition, % at 6.75 µM. hit rate 0.99% among 340,000;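 active means inhibition above the mean over all tested compounds plus 3 SD, cut at about 4.2% in these data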;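 further: 0% = DAX1-transfected cells with DMSO and 100% = empty-vector control cells with DMSO; inhibition shows as a rise in luminescence from relieved DAX1 repression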
Target sequence (P51843 207-470 limits assumed): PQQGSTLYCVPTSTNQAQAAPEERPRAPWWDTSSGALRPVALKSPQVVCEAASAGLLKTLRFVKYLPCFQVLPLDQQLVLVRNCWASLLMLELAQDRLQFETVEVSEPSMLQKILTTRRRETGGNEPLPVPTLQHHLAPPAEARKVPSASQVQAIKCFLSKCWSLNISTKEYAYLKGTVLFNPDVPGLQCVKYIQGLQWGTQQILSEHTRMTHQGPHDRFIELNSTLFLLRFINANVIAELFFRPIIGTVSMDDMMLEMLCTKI
hcDAF12 agonist = activators of H. contortus DAF-12 nuclear receptor; HEK293 hcDAF-12 lit1-tk-luc reporter, luminescence; 0% DMSO, 100% Δ7-dafachronic acid; activation, % at 6.8 µM; hit rate 1.4% among 370,000; AID 652067;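 active means activation above the mean of all tested compounds plus 3 SD, cut at about 5.5% in these data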;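 further: 100% = response to 3 µM Δ7-dafachronic acid high control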
DAX1 inh-2 = inhibitors of DAX1 repression of SF-1 activated StAR promoter. HEK293T StAR-luciferase reporter, SF-1/DAX-1 repression relief. inhibition, % at 6.8 µM. hit rate 1.1% among 370,000. AID 652010;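 active means inhibition above the mean over all tested compounds plus 3 SD, cut at about 3.6% in these data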;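 further: 0% = DAX-1 cells with DMSO and 100% = cells lacking DAX-1 with DMSO; higher inhibition means more luminescence from relief of DAX-1 repression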
SMARCA2 act = increases SMARCA2 function in MMTV reporter cells; activation, % at 9.1 µM; hit rate 1% among 370,000; AID 652017; MG213 cells, MMTV-luciferase reporter, dexamethasone, overnight; in the data active means activation above about 7.8%;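 further: 0% = vehicle wells and 100% = reference activator wells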
ssDAF12 agonist = activates DAF-12 receptor from parasite S. stercoralis. hit rate 1% among 370,000. activation, % at 6.8 µM. AID 652126. HEK293 ssDAF-12/GRIP1 lit1-tk-luc reporter, luminescence; % of 3 µM dafachronic acid response;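 active means activation above the mean over all tested compounds plus 3 SD, cut at about 0.9% in these data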;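 further: 0% = DMSO-only wells and 100% = 3 µM delta7-dafachronic acid wells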
An asterisk follows results filed as active; . = no result given. Most compounds without a hit are left out; they make up all but 4.8% or so of the library.

SMILES | hgDAF12 agonist | DAX1 inh-1 | hcDAF12 agonist | DAX1 inh-2 | SMARCA2 act | ssDAF12 agonist
Cc1cccc(C)c1OCc1cc(C(=O)N2CCC[C@H]2C(N)=O)no1 | -2 | 0 | -1 | 0 | 1 | 0
O=C(c1cccc(S(=O)(=O)N2CCCCC2)c1)N1CCc2ccccc21 | -2 | 0 | 5.9* | 0 | -6 | -1
Cc1noc(C)c1C(=O)OCC(=O)/C=C1/N(C)c2ccccc2C1(C)C | 4 | 5.9* | -1 | 0 | -3 | -1
Cc1cccc(C)c1NCc1n[nH]c(=S)n1-c1ccccc1 | 3 | 4.7* | 0 | 0 | -2 | -1
Cc1ccc(SCC(=O)Nc2ccc(N3CCN(c4ccccc4)CC3)c(F)c2)cc1 | 1 | 0 | 0 | 0 | -4 | -1
CCCCN1CC(N2CCCC2)CS1(=O)=O (stereo not given) | -4 | . | -2 | 0 | -5 | 0
COc1ccccc1N1CCN(N=Cc2ccccc2Br)CC1 | 0 | . | 0 | -1 | -5 | -1
O=[N+]([O-])c1ccc(Nc2ccc3ccccc3c2)nc1 | 11* | 1 | 3 | -1 | 6 | -1
COCC#Cc1ccc(CC[C@H]2O[C@H]3CC[C@H](CO)O[C@H]3C[C@H]2n2cc(C(C)(C)O)nn2)cc1 | 1 | . | -2 | 0 | -1 | -2
CCOc1ccc(-n2c(SCc3cccc4ccccc34)nnc2-c2ccc(C)cc2)cc1 | -3 | . | -5 | -2 | -6 | -2
CC(=O)Nc1ccc2c(c1)[nH]c(=O)c1ccccc12 | 6 | 4.6* | 0 | 1 | 1 | -1
Cc1ccc(S(=O)(=O)N(C)c2cccc3c2S(=O)(=O)N([C@H](C)c2ccccc2)C[C@@H](COCc2ccccc2)O3)cc1 | -3 | . | -3 | -2 | -6 | -2
Cc1ccccc1C(=O)N[C@H](C(=O)N1CCC[C@H]1C(=O)NCc1ccccc1)c1ccccc1 | 0 | . | 1 | 0 | 2 | -1
C/C(Cn1cnc([N+](=O)[O-])n1)=N\NC(=O)c1ccccc1F | 11* | 1 | 1 | 1 | 3 | 1
O=C(NC1=NCCS1)c1sc2cc(Cl)cc(Cl)c2c1Cl | 0 | 1 | -3 | 0 | -4 | 0
Cc1sc(CO)c(Sc2ccccc2)c1C(=O)O | -1 | . | 6.0* | 0 | -1 | 0
CCOC(=O)c1c(NC(=S)NCc2ccccc2)sc2c1CCN(C(=O)OCC)C2 | -1 | 6.0* | 0 | 0 | -2 | -2
CN=c1scc(-c2ccc(F)cc2)n1/N=C/c1ccc(O)c(O)c1 | 0 | -1 | 6.3* | 1 | -4 | -1
CCN(CC)CCCN1C(=O)C2=C(C1=O)C1N(C)c3ccccc3[C@@]13C[C@@H](CO)N(C(=O)CCC(=O)OC)C3=N2 (stereo not given in full) | 2 | . | 0 | 0 | -2 | -2
Cc1ccccc1CSc1nnc(-c2ccncc2)o1 | 4 | 0 | 0 | 1 | 1 | -1
Cc1ccc(O)c(C(=O)CC(=O)c2ccc(Cl)cc2)c1 | 11* | 2 | 5 | 2 | 2 | 0
N/C(Cc1cccs1)=N\OC(=O)COc1ccc(Cl)cc1Cl | 13* | 1 | 4 | 2 | 1 | -1
COc1ccc(-c2nnc(-c3ccc(F)cc3)o2)cc1 | 9 | 3 | 3 | 1 | 3 | 0
COC(=O)c1cc2c(c3c4cc(OC)ccc4n(S(=O)(=O)c4cccc(C)c4)c13)C(=O)N(Cc1ccc(C(F)(F)F)cc1)C2 | 1 | . | 2 | 0 | -3 | -1
O=C(Nc1ccc(N2CCOCC2)c(Cl)c1)c1ccccc1F | 8 | 3 | 2 | 3.7* | 2 | 0
COc1ccc(Cn2cc(CN3[C@@H](Cc4ccccc4)COc4cc(Br)ccc4S3(=O)=O)nn2)cc1 | 1 | . | -2 | -1 | -3 | -1
Cc1c(C)c2ccc(OCC(=O)N3CCC(C(=O)O)CC3)cc2oc1=O | 0 | 3 | -1 | 1 | -1 | -1

Screens from PubChem.
